# Screens as filed in PubChem BioAssay.
# Sampled rows, rich in hits. Any-hit rate of the full collection: about 13%.
# HCV inhibitor: inhibitors of hepatitis C virus infection. Huh7.5.1 HCVcc-Cre infection, luciferase reporter, 44 h. AID 651820. 340,000 tested, 3.4% active. Potency, µM (series often up to 41.8 µM), for the others: top-dose activity change, negative = inhibition, usual class: inhibitors; active = well fitted inhibition curve with a large enough effect; inconclusive = small, poorly fitted or top-dose-only effect, or another doubt; inactive = no such curve, though single readings can be large or run the other way; note: potency is the fitted concentration of half-maximal effect; % is set by controls: 0 for no effect and ±100 for the full control effect
#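 Reporter virus HCVcc-Cre (~0.5 moi) infects cells exposed to compound; seeding density 1,000 cells/well with 4 h settling beforehand. Luminescence, 15 sec read, taken 44 h post-infection following a 15 min RT substrate incubation.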
# MARV entry inh: Marburg virus entry inhibition. Marburg virus pseudotyped entry inhibition, cell reporter. Potency, µM (titrated, usually from 37.8 µM), for inactives: at the top dose activity change, negative = inhibition, actives largely listed as inhibitors. 300,000 tested, 1.8% active. AID 540276; calls by dose curve; tested in HEK293 cells; note: potency is the fitted concentration of half-maximal effect; % is set by controls: 0 for no effect and ±100 for the full control effect
# FMDV inh: foot and mouth disease virus antiviral activity. 410,000 tested, 1.2% active. FMDV antiviral cell-based qHTS. Potency, µM (top dose mostly 57.9 µM), for inactives: at the top dose activity change, negative = inhibition, actives largely listed as inhibitors; calls by dose curve; tested in HEK293T cells; note: read-out not given here; potency is the fitted concentration of half-maximal effect; % is set by controls: 0 for no effect and ±100 for the full control effect; nearly all actives have a fitted effect of over 45% in size
# Cycloheximide cs: affects cycloheximide protein synthesis inhibition readout, counter-screen; cell reporter, cycloheximide protein synthesis inhibition counterscreen; max response, %; 300,000 tested, 12% active; in the data active = max response mostly above about 13%, no sharp cut-off; inactive = mostly below about 14%; note: read at 38.3 µM for the half of the compounds with a filed dose; 0% is about no effect
# LASV entry inh: inhibitors of Lassa virus binding or cell entry; 300,000 tested, 1.2% active; Lassa virus pseudotype entry inhibition, cell reporter; Potency, µM (titrated, usually from 37.9 µM), inactives show top-dose activity change, negative = inhibition, most hits filed as inhibitors; calls by dose curve; tested in HEK293 cells; note: potency is the fitted concentration of half-maximal effect; % is set by controls: 0 for no effect and ±100 for the full control effect; nearly all actives have a fitted effect of over 50% in size
# Shiga toxin inh: Shiga toxin inhibition | Vero cells, Shiga toxin protein synthesis inhibition reporter | inhibition, % at 38.7 µM | 290,000 tested, 9.2% active; in the data active = inhibition mostly above about 28%, no sharp cut-off; inactive = mostly below about 43%; note: 0% is about no effect
# * marks the source's active call; other numbers are inactive results; i = inactive; u = inconclusive; x = not tested or not shown; [ ] = dose if it differs, or a comment.
SMILES,HCV inhibitor,MARV entry inh,FMDV inh,Cycloheximide cs,LASV entry inh,Shiga toxin inh
COC(=O)C(O)(c1ccc(NC(=S)NC(=O)c2ccc(Cl)cc2Cl)c(C)c1)C(F)(F)F (stereo unspecified),u,u,u,2.2,5.8µM*,12.2
COc1ccccc1C(=O)NNC(=O)c1ccc(Cl)cc1,12.2%,x,31.8%,17.1*,x,20.9
COc1cccc(OC)c1OCCN1CCC(C(=O)NC(c2ccc3c(c2)OCO3)c2ccccn2)CC1 (stereo unspecified),x,x,-5.5%,x,x,x
COc1cc(NC(=O)C2=C(N3CCOCC3)/C(=C\c3ccc(Br)cc3)CC2)cc(OC)c1OC,5.0%,u,u,-1.4,-10.1%,1.7
CN(CCCN1CCOCC1)C(=O)c1cc(COc2cccc(C(F)(F)F)c2)on1,-8.7%,x,-6.0%,-2.3,x,8.5
c1ccc(C2CNCc3ccccc32)cc1 (stereo unspecified),x,x,4.4%,x,x,x
COc1ccnc(N2CCN(c3ccccc3)CC2)c1C#N,0.0%,-9.9%,x,29.1*,12.1%,39.9*
Cc1ccc(C)c(Nc2nn3c(=O)c4ccc(C(=O)NCCc5ccccc5)cc4nc3s2)c1,x,x,0.0%,x,2.6%[46.1 µM],x
N#CC(c1ccccc1O)N1N=C(c2ccccc2)CC1c1ccccc1 (stereo unspecified),u,x,37.3%,62.8*,x,96.6*
NC(=O)c1cc(-c2ccccc2)nc(N2CCOCC2)n1,5.01µM*,u,0.0%,-3.0,-10.7%,-9.0
O=C(Nc1cccc(F)c1)Nc1ccnn1C1CCN(C(=O)CCN2CCCO2)CC1,17.0%,3.2%,2.4%,-1.7,-4.6%,-20.1
Cc1cnc(NC(=O)C2CCCO2)s1 (stereo unspecified),6.4%,8.4%,-11.9%,-3.0,1.0%,2.2
Cc1ccc(S(=O)(=O)N(C)c2ccc(C(=O)N3CCCCC3)cc2)cc1,u,-1.3%,-29.9%,0.7,-15.8%,-11.0
O=C(Nc1ncc(Cc2cccc([N+](=O)[O-])c2)s1)c1ccco1,u,x,7.3%,29.5*,x,101.7*
N#Cc1nc(-c2cccs2)oc1NCc1ccco1,-6.9%,14.3%,x,18.4*,12.4%,27.6
COc1nnc(-c2ccccc2)s1,10.0%,u,25.1%,15.4,6.3%,41.2*
Cn1c2ccccc2c(=O)c2ccc(C#CC3(N)CCCCC3)cc21,11.2µM*,x,6.0%,45.5*,x,85.1*
NC(=O)c1ccc(OCC2CCCO2)cc1 (stereo unspecified),u,4.6%[46.1 µM],1.9%,9.1,u,-5.8
CCc1cccc(C)c1NC(=O)c1cc(-c2ccncc2)nc2ccccc12,u,u,u,x,-0.4%,x
CCN(CC)C(=O)c1cc(-c2ccc3c(c2)OCO3)on1,7.4%,u,23.7%,61.7*,u,77.2*
Cc1ccc2c(Cl)c(C(=O)Nc3cccnc3)sc2c1,u,u,-10.7%,58.5*,u,126.4*
CN(CC(=O)Nc1c(F)cccc1F)Cc1cccs1,-7.2%,20.5%[46.1 µM],16.5%,14.2*,4.1%[46.1 µM],35.3
COCCOC(=O)c1[nH]c2c(c1C)C(=O)CC(c1ccccc1)C2 (stereo unspecified),u,-28.8%,u,3.7,u,3.1
COc1ccc(CNC(=O)c2ccc3c(c2)nc2n3CCCCC2)cc1,x,x,33.7%,x,u,x
CCCCCN=c1ccn(Cc2ccccc2)c2ccccc12,x,x,39.8µM*,x,x,x
SMILES,HCV inhibitor,MARV entry inh,FMDV inh,Cycloheximide cs,LASV entry inh,Shiga toxin inh
CN1CCN(S(=O)(=O)c2ccc(N(C)Cc3ccc(OC(F)F)cc3)c([N+](=O)[O-])c2)CC1,11.2µM*,u,u,x,-14.4%,x
Cc1ccc(/C=c2\sc3n(c2=O)CN(c2ccc(Br)cc2)CN=3)o1,2.4%,0.8%,-2.9%,-3.0,14.1%,-3.2
CC(=O)Nc1ccc(NC(=O)c2cc(-c3cccs3)on2)cc1,x,-24.1%[46.1 µM],48.0%,x,2.2%[46.1 µM],x
O=C(CNC(=O)c1ccco1)Nc1ccc2c(c1)OCCO2,11.5%,u,u,x,u,x
Cc1ccc(NC(=O)CC(N)=S)cc1,8.8%,x,30.1%,-2.7,x,-16.7
COC(=O)CN1C(CN2CCOCC2)=Nc2ccc(Br)cc2C1c1ccccc1 (stereo unspecified),-9.0%,-28.0%[46.1 µM],-16.8%,-1.7,-16.5%,-13.4
CC(=O)C1=C(O)C(=O)N(C)C1c1ccccc1[N+](=O)[O-] (stereo unspecified),8.3%,-5.1%[46.1 µM],11.6%,16.6*,4.7%[46.1 µM],20.6
O=c1oc2ccccc2c(O)c1Sc1ccc(Cl)cc1,-5.1%,x,-5.1%,x,x,x
c1ccc(-c2csc(N3CCOCC3)n2)cc1,-25.0%,7.9%,12.3%,30.0*,u,110.7*
COc1cccc(/C=N/NC(=O)c2ccc(-c3ccccc3)cc2)c1O,u,3.16µM*,-27.2%,3.5,5.62µM*,2.4
CCOc1ccc(NC(=O)CN(C)C(=O)c2ccc(NC3CC3)c([N+](=O)[O-])c2)cc1OCC,11.2µM*,-19.0%[46.1 µM],-7.9%,x,-8.6%,x
COc1cc2c(cc1OC)[C@@H]1C(=O)c3ccc4c(c3O[C@@H]1CO2)C[C@H](C(C)C)O4,0.316µM*,7.08µM*,u,-1.0,u,-6.2
NS(=O)(=O)c1ccc(NC(=S)NCc2ccco2)cc1,10.0%,20.0%[46.1 µM],-4.4%,-0.6,-17.9%,14.2
CC(=O)Nc1ccc(S(=O)(=O)NCC(=O)OCC(=O)NC(=O)C2CCCCC2)cc1,8.9%,19.4%,-5.3%,20.9*,u,-13.2
CCCCOc1ccc(C(=O)Nc2ccc(SC(F)F)cc2)cc1OC,u,20.0%,-2.1%,-2.0,-20.7%,7.2
CCOc1ccc(NC(=O)CN(C)C(=O)c2ccc3[nH]c4c(c3c2)CC(C)CC4)cc1OCC (stereo unspecified),0.562µM*,-5.7%,9.1%,x,0.4%,x
O=C(O)c1ccc(COc2ccc(/C=N/NC(=O)c3cccs3)cc2)cc1,12.2%,1.7%,51.5%,73.4,u,113.1
Cc1cccc(-c2cccc(-c3cc(=O)oc4cc5c(cc34)OCO5)c2)c1,x,x,x,9.4,x,i
COc1cccc(N2CCN(CC(=O)c3c(C)[nH]c4ccccc34)CC2)c1,u,u,-9.7%,-2.9,3.0%,-13.0
Cc1cccc(C(=O)Nc2nnc(C3=COCCO3)o2)c1,9.1%,2.5%[46.1 µM],11.2%,0.8,-16.6%,3.1
COc1cc(C)c(C(C)C)cc1S(=O)(=O)NC1CC(C)(C)NC(C)(C)C1,4.1%,u,62.1%,-2.0,u,-7.8
c1ccc(-c2csc(-c3ccncc3)n2)cc1,-24.7%,-20.3%[46.1 µM],32.0%,30.7*,26.1%,55.0*
Cc1ccc(S(=O)(=O)N2CCCCC2)cc1NC(=O)c1ccc2c(=O)n3c(nc2c1)CCCCC3,11.2µM*,u,x,-4.1,16.4µM*,-9.0
Cc1ccc2cc(CN(Cc3nnnn3C3CCCC3)C3CCCCC3)c(=O)[nH]c2c1C,9.4%,-24.6%,x,36.0*,18.3%,69.7*
Cc1ccc2c(N)c(C#N)sc2n1,-7.7%,-17.3%[46.1 µM],35.3%,21.6*,u,38.9
CC1CCc2[nH]c3ccc(C(=O)N(C)CC(=O)Nc4ccccc4Cl)cc3c2C1 (stereo unspecified),u,-26.2%,-0.7%,x,-27.2%,x
COc1ccc(NC(=O)c2ccc3c(c2)OCO3)cc1S(=O)(=O)N1CCOCC1,-14.8%,x,-3.5%,x,x,x
Cc1nn(CC(=O)N2CCN(c3cccc(Cl)c3)CC2)c(=O)c2c1sc1ccccc12,x,-7.5%[46.1 µM],2.1%,x,-18.0%[46.1 µM],x
